SW480 rerep: DNA re-replication induction in SW480 cells. Potency, µM (highest dose often 46.1 µM), actives largely listed as activators. 340,000 tested, 1.8% active. SW480 DNA re-replication, Hoechst DNA content imaging, 48 h; further: nearly all actives have a fitted effect of over 55% in size
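First, 250 cells per well were seeded. Next, compound or vehicle (23 nL) was pinned in, plates sat 48 hr at 37 C. Finally Hoechst was added for 40 min before fluorescence scanning.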
VP16 counter: counter-screen for ROR gamma inhibitors: Gal4-VP16 reporter; Potency, µM (doses to about 53.6 µM), actives largely listed as inhibitors; 310,000 tested, 3.5% active; Drosophila S2 Gal4-VP16 UAS-luciferase, luminescence, 20 h;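 further: Gal4-VP16 expression switched on by copper sulfate through the metallothionein promoter; nearly all actives have a fitted effect of over 50% in size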
KB-V1 MDR tox: kills drug-selected multidrug resistant KB-V1 cells | KB-V1 MDR cells viability, CellTiter-Glo, 72 h | Potency, µM (top dose mostly 46.1 µM), hits mostly cytotoxic | 400,000 tested, 3.4% active; further: nearly all actives have a fitted effect of over 60% in size
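Readout: CellTiter-Glo luminescence, 10 min after addition. Cells: KB-V1 MDR subline, 72 h at 37 degrees C with compound. Analysis: corrected, normalized data fitted to concentration-effect curves.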
KB-3-1 cytotox: kills parental KB-3-1 adenocarcinoma cells | KB-3-1 viability, CellTiter-Glo ATP luminescence, 72 h | Potency, µM (highest dose often 46.1 µM), actives largely listed as cytotoxic | 400,000 tested, 1.4% active; further: nearly all actives have a fitted effect of over 60% in size
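Here the drug-naive KB-3-1 line serves as comparator for MDR sub-line selectivity; cells received compound titrations, 72 h at 37 °C, then CellTiter-Glo readout.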
MCF10A rereplic: induces DNA re-replication in MCF 10a normal breast cells. MCF 10A DNA re-replication, Hoechst nuclear intensity, 48 h. Potency, µM (series often up to 46.1 µM), most hits filed as activators. 350,000 tested, 2.9% active. AID 624296; further: nearly all actives have a fitted effect of over 50% in size
RORgamma inh: blocks mouse ROR gamma transcriptional activity. 310,000 tested, 5.4% active. P51450. Potency, µM (doses to about 53.6 µM), hits mostly inhibitors. Drosophila S2 Gal4-RORgamma UAS-luciferase reporter, 20 h; further: nearly all actives have a fitted effect of over 60% in size
Target sequence (P51450 whole entry, looked up, the tested form may be a part): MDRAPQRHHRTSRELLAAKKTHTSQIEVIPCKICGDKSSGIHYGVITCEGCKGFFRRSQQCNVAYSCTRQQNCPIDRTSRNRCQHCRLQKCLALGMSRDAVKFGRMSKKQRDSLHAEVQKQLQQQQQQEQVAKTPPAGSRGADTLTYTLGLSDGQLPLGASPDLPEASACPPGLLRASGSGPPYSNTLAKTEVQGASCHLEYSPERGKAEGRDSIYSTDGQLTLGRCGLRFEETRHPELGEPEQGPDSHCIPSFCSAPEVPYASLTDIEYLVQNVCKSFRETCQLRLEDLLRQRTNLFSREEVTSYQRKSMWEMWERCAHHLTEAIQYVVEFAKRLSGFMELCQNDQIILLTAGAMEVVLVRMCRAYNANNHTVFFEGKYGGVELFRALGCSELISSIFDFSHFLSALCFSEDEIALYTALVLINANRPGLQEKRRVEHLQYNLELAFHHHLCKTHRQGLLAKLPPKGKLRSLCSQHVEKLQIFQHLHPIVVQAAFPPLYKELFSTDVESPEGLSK
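Drosophila S2 cells stably expressing Gal4-DBD/mouse RORγ fusion under metallothionein promoter plus UAS-luciferase; compound 1 h, then 700 uM CuSO4 induction for 20 h at ambient temperature; inhibition read as reduced luminescence.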
Each line names hits and unclear results; the compound was inactive in the other large screens; ! = not confirmed by another sample. An excerpt weighted towards active compounds, which were near 10% of everything screened. The call rests on the fitted dose curve; in most records, active means well fitted curve in the direction sought with a large enough effect; inconclusive means small, poorly fitted or top-dose-only effect, or another doubt; inactive means no such curve, though single readings can be large; an effect the other way counts as inactive or inconclusive.

O=C(CSc1nc2ccc(Cl)cc2[nH]1)NCc1ccco1	KB-V1 MDR tox inconclusive, MCF10A rereplic inconclusive
O=C(c1ccccc1-c1ccccc1)N1CCN(c2ccccn2)CC1	SW480 rerep 7.3µM, KB-V1 MDR tox 2.6µM, KB-3-1 cytotox 2.6µM, MCF10A rereplic 7.3µM
Cc1nc(N2CCC(C)CC2)c2c(C)c(C(=O)Nc3ccc4c(c3)OCCO4)sc2n1	none
Cc1cccc(C)c1NC(=O)C1(C)CCC(=O)N1C1CC1 (centres undefined)	KB-V1 MDR tox inconclusive (no result: SW480 rerep, VP16 counter, MCF10A rereplic, RORgamma inh)
N#Cc1c(NC(=S)NC(=O)C2CCCC2)sc2c1CCCCC2	KB-V1 MDR tox inconclusive, MCF10A rereplic inconclusive
CCCCn1c(N)c(N(CCOC)C(=O)CSc2n[nH]c(-c3ccc(OC)cc3)n2)c(=O)[nH]c1=O	none
N#Cc1c(NC(=O)c2cccnc2)sc2c1CCC2	SW480 rerep 16µM, KB-V1 MDR tox 5.8µM, KB-3-1 cytotox 9.2µM, MCF10A rereplic 5.8µM
CC(C)(C)c1ccc(C(=O)NNc2ncnc3c2cnn3-c2ccc(Cl)cc2)cc1	none (no result: SW480 rerep, VP16 counter, MCF10A rereplic, RORgamma inh)
COc1ccccc1/C=N/NC(=Nc1ccc(C)cc1)c1nc2ccccc2s1	none (no result: SW480 rerep, KB-V1 MDR tox, KB-3-1 cytotox, MCF10A rereplic)
O=C1NC(=O)C(=Cc2ccccc2[N+](=O)[O-])S1	SW480 rerep inconclusive, KB-V1 MDR tox inconclusive, KB-3-1 cytotox inconclusive, MCF10A rereplic 21µM (no result: VP16 counter, RORgamma inh)
COc1cc(C(=O)Nc2ccc(NC(=O)c3ccccc3)nc2)cc(OC)c1OC	KB-V1 MDR tox inconclusive
Cc1sc2ncnc(SCC(=O)c3cccs3)c2c1C	KB-V1 MDR tox 16µM, KB-3-1 cytotox inconclusive, RORgamma inh inconclusive
CSCCC1NC(=S)N(Cc2ccccc2)C1=O (centres undefined)	none
CN(C)S(=O)(=O)c1ccc(Cl)c(NC(=O)CSc2nc3c(cc2C#N)C(=O)CC(C)(C)C3)c1	SW480 rerep inconclusive, VP16 counter inconclusive, MCF10A rereplic 2.9µM, RORgamma inh inconclusive
C=C(C)CNC(=S)N1CCN(C(c2ccccc2)c2ccccc2)CC1	VP16 counter inconclusive, RORgamma inh inconclusive
Cc1ccc(NNC(=S)Nc2ccc(C(C)C)cc2)c(C)c1	VP16 counter inconclusive, MCF10A rereplic 7.3µM, RORgamma inh 11µM
Cn1c(CCc2ccccc2)n[nH]c1=S	KB-V1 MDR tox inconclusive, RORgamma inh 13µM
CCC(C)NC(=S)Nc1ccc(C(=O)OC)cc1 (centres undefined)	VP16 counter inconclusive, KB-V1 MDR tox inconclusive, RORgamma inh 7.1µM
O=C(c1ccc2ncsc2c1)N1CCN(c2nc3ccccc3s2)CC1	KB-V1 MDR tox 7.3µM, KB-3-1 cytotox inconclusive, RORgamma inh inconclusive
Cc1ccc2nc(-c3ccc(Cl)cc3)c(Cc3ccccn3)n2c1	KB-V1 MDR tox inconclusive (no result: SW480 rerep, VP16 counter, MCF10A rereplic, RORgamma inh)
CCN(CC)CCCN(C(=O)c1ccc(Br)cc1)c1nc(-c2ccc(OC)cc2)cs1	SW480 rerep inconclusive, KB-V1 MDR tox inconclusive, KB-3-1 cytotox inconclusive, MCF10A rereplic inconclusive
CCCn1c(=O)c(C(=O)NCc2ccc3c(c2)OCO3)c(O)c2ccccc21	VP16 counter inconclusive, KB-V1 MDR tox inconclusive, RORgamma inh 13µM
COc1ccccc1C(=O)NCCC(=O)NCCc1ccccc1	KB-V1 MDR tox inconclusive
Cc1sc2nc(COC(=O)c3c(F)cccc3F)[nH]c(=O)c2c1C	RORgamma inh 13µM
COc1cc(/C=N/NC(=O)Cc2ccccc2)ccc1Oc1ccc([N+](=O)[O-])cc1[N+](=O)[O-]	KB-V1 MDR tox inconclusive, MCF10A rereplic inconclusive
O=C(COC(=O)CC1c2ccccc2CCN1S(=O)(=O)c1ccc(F)cc1)Nc1ccccc1 (centres undefined)	none
Cc1ccc(CNC(=O)c2sc3nc(-c4ccc(F)cc4)ccc3c2N)cc1	none (no result: SW480 rerep, VP16 counter, MCF10A rereplic, RORgamma inh)
Cc1ccc(C(=O)NNC(=O)c2ccc(S(=O)(=O)N3CCOCC3)cc2)cc1	none
Cc1ccc(-c2ccc(=O)n(Cc3cccc(Br)c3)n2)cc1	SW480 rerep inconclusive, KB-V1 MDR tox 16µM, KB-3-1 cytotox inconclusive, MCF10A rereplic inconclusive
Cn1c(Cc2ccccc2)n[nH]c1=S	RORgamma inh inconclusive
CC[C@H](C)[C@H](NC(=O)[C@H](Cc1ccccc1)NC(=O)[C@H](CC(C)C)NC(=O)[C@H](CCSC)NC(=O)[C@H](CCC(=O)O)NC(=O)[C@H](CCC(=O)O)NC(=O)[C@H](CC(=O)O)NC(=O)[C@H](CO)NC(=O)[C@@H]1CCCN1C(=O)[C@H](CCCCN)NC(=O)[C@@H](N)[C@@H](C)O)C(=O)N[C@@H](Cc1ccc(O)cc1)C(=O)NCC(=O)N[C@@H](Cc1cnc[nH]1)C(=O)N[C@@H](Cc1ccc(O)cc1)C(=O)N[C@@H](CCCCN)C(=O)N[C@@H](CCC(N)=O)C(=O)N[C@@H](C)C(=O)N[C@H](C(=O)N[C@H](C(=O)NCC(=O)N[C@@H](CC(=O)O)C(=O)N[C@H](C(=O)N[C@@H](CC(N)=O)C(=O)N[C@H](C(=O)N[C@@H](CCC(=O)O)C(=O)N[C@@H](CCCNC(=N)N)C(=O)N1CCC[C@H]1C(=O)NCC(=O)N[C@@H](CCSC)C(=O)N[C@@H](CC(C)C)C(=O)N[C@@H](CC(=O)O)C(=O)N[C@@H](Cc1ccccc1)C(=O)N[C@H](C(=O)O)[C@@H](C)O)[C@@H](C)O)[C@@H](C)CC)C(C)C)[C@@H](C)O	none (no result: SW480 rerep, KB-V1 MDR tox, KB-3-1 cytotox, MCF10A rereplic)
CCOC(=O)Cn1c(=O)n(-c2ccc(Cl)cc2)c2nc(-c3ccc(Cl)cc3)nc(C(N)=O)c21	none (no result: SW480 rerep, VP16 counter, MCF10A rereplic, RORgamma inh)

Compound activity: PubChem, National Center for Advancing Translational Sciences (NCATS)
